62 molecules from PubChem BioAssay (Tox21) can be followed below.

A short description of experiment [1]: cAMP Responsive Elements (CRE) small molecule antagonists, cell-based qHTS assay: qHTS cell viability counter screen (AID 2060913). Further: nearly all actives have a fitted effect of over 40% in size. Particulars: CRE-bla HEK293T viability, CellTiter-Glo luminescence, 5 h; series mostly up to 92.4 µM. Summed up: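 CRE-bla HEK293T cells (2,000/well, 18 h) given compound plus NKH477 0.25 uM final for 3 h at 37C; viability counter-screen by CellTiter-Glo luminescence in same wells after 30 min.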
(In general: qHTS replaces the single test concentration by a dilution series.)

Experiment [2] is described as follows: cAMP Responsive Elements (CRE) small molecule agonists, cell-based qHTS assay: qHTS cell viability counter screen (AID 2060914). Further: nearly all actives have a fitted effect of over 50% in size. The following applies: CRE-bla HEK293T viability, CellTiter-Glo luminescence, 5 h; series mostly up to 92.4 µM. Summed up: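 Cytotoxicity was measured as ATP luminescence (CellTiter-Glo, 30 min at room temperature) in the same wells as the CRE-bla FRET read-out. HEK293T CRE-bla cells had 3 h compound exposure at 37C/5% CO2.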

Each structure is given as a SMILES string. Values joined by “and” are separate entries in the source; they are usually repeats but may differ in a detail not shown here. Identical values can stand only once. Results filed as inconclusive are left out. Entries that show only a call come without a potency. Values without a mark were called inactive. Active and inactive are the calls of the source. The call rests on the fitted dose curve; in most records, active means well fitted cell-killing curve with a large enough effect in the repeat runs; inconclusive means weak or mixed curves, or effect the other way; inactive means flat fitted curve, though single readings scatter.
Potency means the concentration at half of the fitted maximal effect.

As to `C[C@]12CC[C@H]3[C@@H](CCC4=CC(=O)CC[C@@H]43)[C@@H]1CC[C@@H]2OC(=O)CCc1ccco1`, the Potency result in experiment [1] and in experiment [2] was “inactive” throughout.
On to `COc1ccccc1N1CCNCC1`, for which the Potency result in experiment [1] and in experiment [2] was “inactive” in each case.
On to `CN1[C@@H]2CC[C@H]1CC(OC(=O)c1cc(Cl)cc(Cl)c1)C2` (stereo partly specified), for which the Potency result in experiment [1] and in experiment [2] was “inactive” each time.
As for `CC(C)(C)C(O)(CCc1ccc(Cl)cc1)Cn1cncn1` (stereo unspecified), the Potency result in experiment [1] and in experiment [2] was “inactive” each time.
Take `c1cc2c(c(N3CCNCC3)c1)OCCO2`: the Potency entry in experiment [2] is “inactive”.
For the molecule `CSC(C)(C)/C=N/O`, the Potency result in experiment [1] and in experiment [2] was “inactive” throughout.
Take `CC(C)(N)Cc1ccccc1Cl`: the Potency result in experiment [1] and in experiment [2] was “inactive” throughout.
For the molecule `COc1ccccc1N`, the Potency entry in experiment [1] and in experiment [2] was “inactive” throughout.
In the case of `Clc1ccc(-c2ccccc2)cc1`, the Potency entry in experiment [1] and in experiment [2] was “inactive” each time.
Consider `C1CN2CCN1CC2`, for which, in experiment [2], the Potency entry was “inactive”.
Still for that read-out and setting: in the case of `CCOC(=O)CCl` it was “inactive”.
Take `CCN[C@@H](C)Cc1cccc(C(F)(F)F)c1`: the Potency result in experiment [1] and in experiment [2] was “inactive” each time.
On to `CCOC(=O)c1cncn1C(C)c1ccccc1` (stereo unspecified), for which the Potency entry in experiment [1] and in experiment [2] was “inactive” each time.
Turning to `C=CC(=C)C`, the Potency result in experiment [1] and in experiment [2] was “inactive” throughout.
Consider `CCCCCCCCCCCC[N+](C)(C)CCOc1ccccc1`, for which, in experiment [2], the Potency is 61.1 µM (active).
`CCC12COCN1COC2`: the Potency entry in experiment [1] and in experiment [2] was “inactive” in each case.
As to `O=C(O)COc1ccc(Cl)cc1Cl`, the Potency result in experiment [2] was “inactive”.
As to `CCCCN(CCCC)C(=S)[S-].CCCCN(CCCC)C(=S)[S-].[Zn+2]`, the Potency entry in experiment [1] and in experiment [2] was “inactive” in each case.
Regarding `CC(C1CC1)C(O)(Cn1cncn1)c1ccc(Cl)cc1` (stereo unspecified), the Potency entry in experiment [1] and in experiment [2] was “inactive” throughout.
Take `CC(CCc1ccccc1)NC(C)C(O)c1ccc(O)cc1` (stereo unspecified): the Potency result in experiment [1] and in experiment [2] was “inactive” each time.
With `CC(C)N(C(=O)COc1nnc(C(F)(F)F)s1)c1ccc(F)cc1`, the Potency entry in experiment [1] and in experiment [2] was “inactive” in each case.
With `CCN`, the Potency result in experiment [1] and in experiment [2] was “inactive” in each case.
On to `COP(=O)(OC)OC(Br)C(Cl)(Cl)Br` (stereo unspecified), for which the Potency entry in experiment [1] and in experiment [2] was “inactive” each time.
`Nc1ncn[nH]1`: the Potency result in experiment [1] and in experiment [2] was “inactive” throughout.
Take `C[C@H]1CNCCc2ccc(Cl)cc21`: the Potency entry in experiment [2] is “inactive”.
In the case of `ClC(Cl)=C(c1ccc(Cl)cc1)c1ccc(Cl)cc1`, in experiment [2], the Potency result was “inactive”.
In the case of `N#CC(C#N)=C(C#N)C#N`, the Potency result in experiment [1] and in experiment [2] was “inactive” each time.
Turning to `[As]#[In]`, the Potency in experiment [2] was 2.17 µM (active).
In the case of `CCCCCCCCCCCCN=C(N)N`, the activity change, negative = cytotoxicity in experiment [2] was -15.8% [at 3.27 µM].
With `COc1cc(CCN)cc(OC)c1OC`, the Potency result in experiment [1] and in experiment [2] was “inactive” each time.
For `C(COCC1CO1)OCC1CO1` (stereo unspecified), the Potency result in experiment [1] and in experiment [2] was “inactive” in each case.
With `C=C(C)C(=O)OCC1CO1` (stereo unspecified), the Potency result in experiment [1] and in experiment [2] was “inactive” throughout.
With `CCCCN(CCCC)C(=S)[S-].CCCCN(CCCC)C(=S)[S-].[Ni+2]`, the Potency entry in experiment [1] and in experiment [2] was “inactive” each time.
For the molecule `CC[N+]1(C)CCCC(OC(=O)C(O)(c2ccccc2)c2ccccc2)C1` (stereo unspecified), the Potency result in experiment [1] and in experiment [2] was “inactive” throughout.
With `CCOC(=O)CC(SP(=S)(OC)OC)C(=O)OCC` (stereo unspecified), the Potency result in experiment [1] and in experiment [2] was “inactive” in each case.
With `CCN(CC)CCOC(=O)C(C)(c1ccccc1)c1ccccc1`, the Potency result in experiment [2] is “inactive”.
As for `CCC(C)(NC(=O)c1cc(Cl)c(C)c(Cl)c1)C(=O)CCl` (stereo unspecified), the Potency result in experiment [2] was “inactive”.
Consider `Nc1ccc([N+](=O)[O-])cc1[N+](=O)[O-]`, for which the Potency entry in experiment [1] and in experiment [2] was “inactive” throughout.
Turning to `CCCCCCCCn1sccc1=O`, the Potency is 54.6 µM (active) and 64.1 µM (active) in experiment [1]; 43.4 µM (active) in experiment [2].
Regarding `C=CC(C)=O`, the Potency entry in experiment [1] and in experiment [2] was “inactive” in each case.
In the case of `N#CCCl`, the Potency result in experiment [2] was “inactive”.
On the same count and under the same terms, in the case of `O=C1CN=C(c2ccccc2)c2cc(Cl)ccc2N1CC1CC1` it was “inactive”.
The same measure, in the same setting: the result for `c1ccc2sc(SNC3CCCCC3)nc2c1` reads “inactive”; that for `Cc1nc(N(C)C)nc(OC(=O)N(C)C)c1C`, “inactive”; that for `O=C(NCc1cccnc1)Nc1ccc([N+](=O)[O-])cc1`, “inactive”.
On the same count and under the same terms, in the case of `CN(CCCC(O)c1cccnc1)N=O` (stereo unspecified) it was “inactive”; in that of `COP(=S)(OC)Oc1ccc([N+](=O)[O-])cc1`, “inactive”; in that of `CNC(=O)/C=C(\C)OP(=O)(OC)OC`, “inactive”.
As for `CCOP(=S)(NC(C)C)Oc1ccccc1C(=O)OC(C)C` (stereo unspecified), in experiment [2], the Potency result was “inactive”.
On to `N#C/C=C/C#N`, for which the Potency result in experiment [2] is “inactive”.
As for `C1=Cc2cccc3cccc1c23`, the Potency entry in experiment [2] was “inactive”.
With `CO/C=C(/C(=O)OC)c1ccccc1COc1cccc(C(F)(F)F)n1`, the Potency result in experiment [2] is “inactive”.
Same read-out and setting: in the case of `CCc1cc(OC)c(C[C@H](C)N)cc1OC` it was “inactive”.
On the same count and under the same terms, the result for `c1ccc2c(c1)Sc1ccccc1N2CC1CN2CCC1CC2` (stereo unspecified) reads “inactive”; that for `CCOP(=S)(S)OCC`, “inactive”.
Same read-out and setting: in the case of `C[C@]12Cc3nonc3C[C@@H]1CC[C@@H]1[C@@H]2CC[C@@]2(C)[C@H]1CC[C@]2(C)O` it was 29.8 µM (active).
In the case of `Oc1cc(Cl)c(Cl)c(Cl)c1Cl`, in experiment [2], the Potency result is “inactive”.
Regarding `Cc1ccc(-c2c(Cl)nc(C#N)n2S(=O)(=O)N(C)C)cc1`, the Potency entry in experiment [2] was “inactive”.
Take `CC(=O)[O-].[Tl+]`: in experiment [2], the Potency entry is “inactive”.
Take `CCCCc1ccc(O)cc1`: the Potency entry in experiment [2] is “inactive”.
Turning to `O=C(N[C@H](c1ccccc1)[C@@H]1CN2CCC1CC2)c1c(Cl)ccc(C(F)(F)F)c1Cl`, the Potency entry in experiment [2] is “inactive”.
`C=CCN1CC[C@]23CCCC[C@H]2[C@H]1Cc1ccc(O)cc13`: the Potency entry in experiment [2] is “inactive”.
